Screens from PubChem BioAssay.
VLA-4 allo ag = allosterically activates the human VLA-4 integrin | activation, % at 10 µM (by protocol) | AID 528 | Jurkat cells, LDV-FITC binding, flow cytometry | 24,000 tested, under 10 active | P13612;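 active means fluorescent ligand binding to cells raised by more than 40% of the manganese-induced maximum; inconclusive means compound's own fluorescence above 85% of the ligand control signal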
Target sequence (P13612 whole entry, looked up): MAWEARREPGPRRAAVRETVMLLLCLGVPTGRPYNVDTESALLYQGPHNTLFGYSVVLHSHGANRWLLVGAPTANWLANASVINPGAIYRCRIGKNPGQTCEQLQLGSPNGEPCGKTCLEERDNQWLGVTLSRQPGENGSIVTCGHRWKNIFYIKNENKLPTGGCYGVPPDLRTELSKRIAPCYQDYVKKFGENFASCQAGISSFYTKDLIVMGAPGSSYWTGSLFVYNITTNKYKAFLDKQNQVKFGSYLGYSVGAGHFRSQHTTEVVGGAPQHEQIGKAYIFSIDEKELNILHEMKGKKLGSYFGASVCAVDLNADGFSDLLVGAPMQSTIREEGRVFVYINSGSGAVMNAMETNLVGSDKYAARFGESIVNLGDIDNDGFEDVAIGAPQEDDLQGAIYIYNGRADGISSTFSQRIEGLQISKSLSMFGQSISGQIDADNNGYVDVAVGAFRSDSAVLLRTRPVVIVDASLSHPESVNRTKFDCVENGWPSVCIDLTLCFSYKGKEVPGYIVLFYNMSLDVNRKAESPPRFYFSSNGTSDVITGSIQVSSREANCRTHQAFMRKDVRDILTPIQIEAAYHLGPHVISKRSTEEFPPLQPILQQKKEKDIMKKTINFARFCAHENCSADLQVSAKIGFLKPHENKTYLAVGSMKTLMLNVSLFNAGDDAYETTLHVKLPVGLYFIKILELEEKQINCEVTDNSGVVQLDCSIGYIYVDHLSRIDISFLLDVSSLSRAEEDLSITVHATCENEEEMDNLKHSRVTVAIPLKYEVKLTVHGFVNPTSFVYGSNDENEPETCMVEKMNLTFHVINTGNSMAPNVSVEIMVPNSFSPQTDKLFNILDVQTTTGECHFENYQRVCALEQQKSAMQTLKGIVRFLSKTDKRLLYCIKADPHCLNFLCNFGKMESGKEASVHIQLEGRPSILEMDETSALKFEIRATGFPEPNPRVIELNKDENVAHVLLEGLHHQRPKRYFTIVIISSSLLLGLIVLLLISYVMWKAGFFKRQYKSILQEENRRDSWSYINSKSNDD
LNCaP diff act = promotes differentiation of LNCaP prostate cells. flow cytometry side scatter, 4 d. side scatter shift, % at 10 µM. actives 0.56% (n = 24,000). AID 795;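 active means side scatter shift above 30%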;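 further: androgen-responsive LNCaP prostate cancer cells in charcoal-stripped serum medium; higher shift means more granular cells and more differentiation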
Jurkat autofluor = counter-screen for VLA-4 integrin: compound autofluorescence in Jurkat cells; fluorescence ratio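 (tested at 10 µM compound in the well)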; actives 0.61% (n = 24,000); flow cytometry; active compounds read high; 1 = vehicle-only cell background;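 active means fluorescence ratio above 2.44, which is 1 plus 3 SD of all ratios; inconclusive means signal too bright to measure linearly, ratio around 10 or more; inactive means fluorescence ratio below 2.44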;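 further: green fluorescence of cells measured with 488 nm excitation and 530 nm emission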
26S disassembly = blocks ATP-dependent breakdown of the yeast 26S proteasome; AID 751; inhibition of disassembly, % (no concentration beside the values); anti-FLAG beads, GFP-proteasome disassembly, flow cytometry; actives 0.2% (n = 24,000);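 active means inhibition of disassembly above about 33%, limit read from the data; inconclusive means likely self-fluorescent, control bead median signal at least 40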;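 further: higher percent means more bead fluorescence retained so stronger block of disassembly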
VLA-4 antagonist = inhibitors of LDV-FITC ligand binding to Mn2+-activated human VLA-4 integrin; Jurkat cells, LDV-FITC binding with Mn2+, flow cytometry; 100% = Mn2+-driven binding gain fully reversed; AID 529; actives 0.2% (n = 24,000); P13612; inhibition, % at 10 µM (by protocol);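 active means inhibition above 50%; inconclusive means compound itself fluorescent, judged against control cell fluorescence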
Numbers stand for hits; n = inactive; u = inconclusive; x = not tested or not shown. Rows were chosen to be rich in hits. Some 1.6% of all compounds tested hit in one or more screens of this group.

SMILES | VLA-4 allo ag | LNCaP diff act | Jurkat autofluor | 26S disassembly | VLA-4 antagonist
COCCCN(C(=O)Nc1ccccc1)C(C)c1ccncc1 (stereo unspecified) | n | x | n | n | n
Cn1cc(CC(=O)Nc2cccc(C#N)c2)c2ccccc21 | n | n | n | n | n
COc1cc(N2C(=O)NC3CC2(C)Oc2ccccc23)cc(OC)c1OC (stereo unspecified) | n | n | n | n | n
Cc1cccc(NC(=O)C2CCCN(S(=O)(=O)c3cccc4cccnc34)C2)c1 (stereo unspecified) | n | n | n | n | n
CCOC(=O)N1CCC(NS(=O)(=O)c2ccc3c(c2)OCC(=O)N3)CC1 | n | n | n | n | n
Cn1c(=O)cc(OCC(=O)NCCCN2CCN(c3ccccc3F)CC2)c2ccccc21 | n | n | n | n | n
CCOC(=O)CCCCC(=O)c1[nH]c(=O)[nH]c1CSc1nc2ccccc2[nH]1 | n | n | n | n | 55
O=C(O)c1ccc(CS(=O)(=O)c2cccc(C(F)(F)F)c2)o1 | n | n | n | n | n
Cc1cc(O)c(-c2cc(C(=O)Nc3ccc(S(=O)(=O)N4CCOCC4)cc3)[nH]n2)cc1C | n | n | n | n | 56
COc1ccc(OC)c(C2C=C(c3ccc(C)c(C)c3)Nc3nnnn32)c1 (stereo unspecified) | u | n | 3.6 | n | u
COc1ccc(OC)c(NC2c3ccccc3C(=O)N2c2cccnc2)c1 (stereo unspecified) | n | n | n | n | n
COc1cccc(-c2nnc3sc(-c4ccc(C)cc4)nn23)c1 | n | n | n | n | n
Cc1cc(=O)n2nc(N3CCC(C(=O)NCCC4=CCCCC4)CC3)sc2n1 | n | x | n | n | n
CN(C)c1ccc(/C=C/C(O)=C2/C(=O)N(C)C3(C)CC2c2ccccc2O3)cc1 (stereo unspecified) | u | n | 6.9 | 85 | u
CN1CCc2c(sc3c2c(=O)n(-c2cccc(Cl)c2)c2nncn32)C1 | n | n | n | n | n
O=C1C(CCS(=O)c2ccccc2)C(=O)N(c2ccccc2)N1c1ccccc1 (stereo unspecified) | n | n | n | n | 58
Oc1[nH]c2ccccc2c1/C=N/c1nccs1 | u | n | 9.6 | n | u
COc1cccc(C2CC(c3ccccc3OC)n3nc(N)nc3N2)c1 (stereo unspecified) | n | n | n | n | n
Cn1c2ccccc2c2c(C(=O)O)cn(C3CCCC3)c(=O)c21 | n | n | n | n | 51
O=S1(=O)C=C(Sc2nc3cc(Cl)ccc3o2)c2ccccc21 | u | n | 9.6 | n | u
CCOc1cc2[nH]c(=S)n(CCCCC(=O)NCc3ccco3)c(=O)c2cc1OCC | n | n | n | n | n
CCOC(=O)Cn1c(=O)oc2cc(S(=O)(=O)Nc3cc(OCC)ccc3OCC)ccc21 | u | n | n | n | u
COc1ccccc1NC(=O)CCn1c(=O)sc2ccccc21 | n | n | n | n | n
Cc1c(C(=O)Nc2ccccc2)sc2nc(-c3ccccc3)cn12 | n | n | n | n | 74
COc1ccc(-n2cc(-c3ccccc3)c3c(N4CCN(CCO)CC4)ncnc32)cc1 | n | 44 | n | n | n
SMILES | VLA-4 allo ag | LNCaP diff act | Jurkat autofluor | 26S disassembly | VLA-4 antagonist
CCOc1cc2[nH]c(=O)n(CCCCCC(=O)NCc3ccco3)c(=O)c2cc1OCC | n | x | n | x | 52
CN(C)CCCNC(CC(=O)Nc1ccc(Cl)cc1)C(=O)O (stereo unspecified) | n | n | n | n | n
COC(=O)c1cc(Br)c(=O)n(CCC2=CCCCC2)c1 | n | n | n | n | n
CSc1ccc(C2NC(=O)c3c(sc4c3CCN(C)C4)N2)cc1 (stereo unspecified) | u | n | 4.7 | n | u
CCN(CC)c1ccc(-c2c(C#N)c(N)nc(OC)c2C#N)cc1 | u | n | 8.2 | 57 | u
CCCOc1ccc(C2c3c(oc4ccccc4c3=O)C(=O)N2CCCN2CCOCC2)cc1 (stereo unspecified) | n | n | n | n | n
CCOC(=O)N1CCC(NS(=O)(=O)c2cc3c(cc2Cl)NC(=O)CO3)CC1 | u | n | 5.1 | n | u
Nc1nc2n(n1)C(c1ccccc1Cl)CC(c1ccc(F)cc1)N2 (stereo unspecified) | u | n | 2.7 | n | u
CCOc1ccc2nc(N3CCC(C(=O)N4CCN(c5ccccn5)CC4)CC3)sc2c1 | n | n | n | n | 54
CCc1ccc(-c2nc(CN3CCC(C(=O)NCCc4ccc(OC)c(OC)c4)CC3)c(C)o2)cc1 | u | 32 | n | n | u
O=C(CC1Sc2ncnn2C1=O)Nc1ccc(Br)cc1 (stereo unspecified) | n | n | n | n | n
COCc1nnc(NC(=O)c2ccc(S(=O)(=O)N3CCCCCC3)cc2)o1 | u | n | 2.5 | n | u
O=C(c1ccc(N2CCCCS2(=O)=O)cc1)N1CCN(c2ccc(N3CCOCC3)nn2)CC1 | n | n | n | n | n
Cc1cccc(NC(=O)c2sc3nc(-c4ccccc4)cn3c2C)n1 | u | n | 3.4 | n | u
CCOc1cc2[nH]c(=O)n(CC3CCC(C(=O)NC(C)CC)CC3)c(=O)c2cc1OCC (stereo unspecified) | n | n | n | n | 63
CCn1c(=O)cc(SCC(=O)N2CCN(c3ccccc3OC)CC2)c2ccccc21 | n | n | n | n | n
COCCNC(=O)C1CCCN(c2nn3c(=O)cc(C)nc3s2)C1 (stereo unspecified) | n | n | n | n | n
CC(=O)c1cccc(NC2c3ccccc3C(=O)N2Cc2ccc3c(c2)OCO3)c1 (stereo unspecified) | u | 30 | n | n | u
COC(=O)c1ccsc1NC(=O)CN1C(=O)CCC1=O | n | n | n | n | n
O=C(OC1CCCCC1)c1ccc2c(c1)C1C=CCC1C(C(=O)O)N2 (stereo unspecified) | u | n | 3.8 | n | u
CCOc1ccc(C2N(c3ccc(OC)cc3)C(=O)C3CCCN32)cc1OC (stereo unspecified) | n | n | n | n | n
CCOC(=O)c1c(C)[nH]c(C(=O)Cn2c(=O)c3c(ncn3CC)n(Cc3ccccc3)c2=O)c1C | n | n | n | 70 | n
C/C(O)=c1/ccc2cccc3nc(C)nc1c23 | u | n | 3.5 | n | u
Clc1cccc(-c2nnc3sc(-c4ccccc4)nn23)c1 | n | 32 | n | n | n
COCc1nnc(NC(=O)c2ccc(S(=O)(=O)N(C)C3CCCCC3)cc2)o1 | n | n | n | n | n
CC(Sc1nnc(N)s1)c1ccccc1Cl (stereo unspecified) | n | n | n | n | n
C=CCn1c(=O)/c(=C/c2ccc(O)cc2)s/c1=C(/C#N)c1nnc2n1CCCCC2 | u | n | 3.7 | n | u
CN(CC(O)COc1ccc(OCC(O)CN(C)C2CCCCC2)cc1)C1CCCCC1 (stereo unspecified) | n | 37 | n | n | n
CCOC(=O)c1ccc(CNC(=O)Cn2nnc(-c3ccc(C)cc3)n2)o1 | n | n | n | n | n
